Experimental findings from PubChem BioAssay are described below.

Activity calls are given as the source filed them. Unless noted, how the calls were made is not given here.

Experiment [1] is described as follows: anti-His antibody binders, primary screen, artefact control for SMM control protein annotation, biochemical, small-molecule microarray, 635 nm fluorescence (AID 1128).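 Further: score merges feature fluorescence with signal-to-noise for each printed compound spot.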 Conditions: anti-His Alexa647 antibody binding, higher = more signal.
Experiment [2] has as its system Human papillomavirus type 1a E7 protein (residues 1-88). Kind of experiment: HPV1a E7 small-molecule binders, primary screen, biochemical, small-molecule microarray, residues 1-88, 635 nm (AID 1129). Conditions: small-molecule microarray binding, fluorescence 635 nm; higher = more signal.
In experiment [3] the target is Focal adhesion kinase 1 (Homo sapiens) (UniProt Q05397). In words: small-molecule microarray binders of FAK, primary screen, biochemical, 635/667 nm fluorescence, BSA, DTT (AID 1130).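 Further: composite of spot emission at 667 nm and signal to noise over triplicate slides.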 Conditions: PTK2 binding, 635 nm fluorescence, higher = more signal.
In experiment [4] the test system is Fibrinogen (Alexa647-labelled). In words: fibrinogen binders on compound microarrays, profiling panel, artefact control for SMM control-protein annotation, biochemical, small-molecule microarray, 635/667 nm fluorescence (AID 1131).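 Further: z-score merges 667 nm fluorescence with per-spot signal-to-noise over triplicate slides.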 Conditions: fibrinogen-A647 binding fluorescence, higher = more signal.
Experiment [5] has as its target Follistatin (Homo sapiens) (UniProt P19883). In words: follistatin binders on small-molecule microarrays, primary screen, biochemical, small-molecule microarray, 635/667 nm fluorescence (AID 1132). Conditions: FST binding, 635 nm fluorescence, higher = more signal.
Experiment [6] addresses Fibroblast growth factor 2 (Homo sapiens) (UniProt P09038). Kind of experiment: FGF2 binders on small-molecule microarrays, primary screen, biochemical, small-molecule microarray, 635/667 nm fluorescence (AID 1133). Conditions: small-molecule microarray binding, FGF2, fluorescence 635/667; higher = more signal.
Experiment [7] is described as follows: mitochondrial membrane potential change in A549 cells, profiling panel, cell-based, JC-1 fluorescence, basal, 24 h, 100 nL (AID 1138).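 Further: A549 lung adenocarcinoma cells under basal conditions with no added stimulus; test concentration not given here.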 Conditions: higher = more signal.
The subject of a further experiment is Lefty1. Kind of experiment: Lefty1 binders on small-molecule microarrays, primary screen, biochemical, small-molecule microarray, 635/667 nm fluorescence (AID 1139). Conditions: small-molecule microarray binding, fluorescence 635/667; higher = more signal.
Experiment [8] has as its system wheat germ agglutinin (Triticum aestivum), Alexa647-labelled. In words: wheat germ agglutinin binders on compound microarrays, profiling panel, artefact control for SMM control-protein annotation, biochemical, small-molecule microarray, 635/667 nm fluorescence (AID 1140).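 Further: score merges 667 nm feature emission with signal to noise over triplicate slides.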 Conditions: WGA-A647 binding, 635 nm fluorescence, higher = more signal.
Experiment [9] addresses Luciferin 4-monooxygenase (Photinus pyralis) (UniProt P08659). In words: firefly luciferase enzyme inhibitors, primary screen, biochemical, luminescence, purified enzyme, 2006 set (AID 1141).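 Further: cell-free assay with purified firefly luciferase at 100 ng per well in PBS; test concentration not given here.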 Conditions: SteadyGlo luminescence, 30 min, higher = more signal, called active from +8 up or from −8 down.
Experiment [10] concerns Wnt5a (protein binding on small-molecule microarray). In words: Wnt5a binders on small-molecule microarray, primary screen, biophysical, 635/667 nm fluorescence (AID 1142).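 Further: fluorescence read at 667 nm with signal to noise per printed feature.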 Conditions: 635 nm fluorescence, higher = more signal.
The nature of experiment [11]: cell viability in Huh7 cells, primary screen, cytotoxicity control for HCV replication inhibitor project, CellTiter-Glo luminescence, basal, 48 h (AID 1143).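 Further: Huh7 hepatoma cells carrying a hepatitis C replication reporter with no stimulus; test concentration not given here.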 Conditions: Huh7 HCV replicon, higher = more signal, called active from +8 up or from −8 down.
The nature of experiment [12]: P. aeruginosa biofilm formation inhibitors, primary screen, PAO1 strain, BacTiter-Glo luminescence, LB-PBS (AID 1144). Conditions: 12 h, higher = more signal.
Experiment [13] in a line: CREB reporter modulators without forskolin, primary screen, cell-based, PC12, CRE-LacZ reporter, unstimulated (AID 1145). Conditions: no forskolin, luminescence, 4.5 h, higher = more signal, called active from +8 up or from −8 down.
Experiment [14] in a line: CREB reporter modulators under forskolin, primary screen, cell-based, PC12, CRE-LacZ reporter, forskolin-stimulated (AID 1146).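 Further: PC12 cells with 6xCRE LacZ reporter stimulated by forskolin 10 µM; beta-galactosidase reporter signal reflecting CREB driven transcription.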 Conditions: luminescence, 4.5 h, higher = more signal, called active from +8 up or from −8 down.
For experiment [15], the target named is Streptavidin (Streptomyces avidinii) (UniProt P22629). Kind of experiment: streptavidin binders on small-molecule microarray, primary screen, artefact control for SMM compound annotation, biophysical, 635/667 nm fluorescence (AID 1147).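 Further: signal reflects streptavidin binding to arrayed compounds as a control protein.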 Conditions: streptavidin binding, higher = more signal.
Experiment [16] can be described thus: small-molecule binders of probe aInhba, primary screen, biochemical, small-molecule microarray, 635/667 nm fluorescence (AID 1148).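 Further: score merges 667nm spot fluorescence with signal-to-noise for antibody binding to printed compounds.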 Conditions: higher = more signal.
The target of experiment [17] is Torsin-1A (Homo sapiens) (UniProt O14656). Kind of experiment: torsin A binders from cell lysate, primary screen, small-molecule microarray, wild-type, 635/667 nm (AID 1149). Conditions: COS7 hTOR1A-WT lysate, 635 nm fluorescence, higher = more signal.
Experiment [18] shares this target. In words: small-molecule binders of mutant TOR1A in lysate, primary screen, cell lysate, small-molecule microarray, COS7 lysate, 635/667 nm fluorescence (AID 1150).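 Further: score pools 667 nm emission and signal to noise measuring lysate protein binding.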 Conditions: COS7 hTOR1A mutant lysate, 635 nm fluorescence, higher = more signal.
Experiment [19] deals with Sonic hedgehog protein (Shh). In words: small-molecule binders of Shh protein, primary screen, biochemical, small-molecule microarray, 635/667 nm fluorescence (AID 1151).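 Further: Shh protein binding to compounds spotted on small-molecule microarray slides; score combines spot fluorescence intensity with signal-to-noise across triplicate slides.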 Conditions: small-molecule microarray binding, 635 nm fluorescence; higher = more signal.

Chain of Fibroblast growth factor 2 (Homo sapiens) (P09038 whole entry, looked up): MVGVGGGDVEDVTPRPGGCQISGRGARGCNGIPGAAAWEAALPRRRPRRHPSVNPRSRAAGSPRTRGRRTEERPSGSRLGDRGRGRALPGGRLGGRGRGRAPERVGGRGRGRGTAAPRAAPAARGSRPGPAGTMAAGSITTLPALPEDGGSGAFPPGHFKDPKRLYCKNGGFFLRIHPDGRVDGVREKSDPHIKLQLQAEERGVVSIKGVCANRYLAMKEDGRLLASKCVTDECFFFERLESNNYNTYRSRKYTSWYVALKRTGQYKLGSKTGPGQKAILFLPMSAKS
Chain of Streptavidin (Streptomyces avidinii) (P22629 whole entry, looked up): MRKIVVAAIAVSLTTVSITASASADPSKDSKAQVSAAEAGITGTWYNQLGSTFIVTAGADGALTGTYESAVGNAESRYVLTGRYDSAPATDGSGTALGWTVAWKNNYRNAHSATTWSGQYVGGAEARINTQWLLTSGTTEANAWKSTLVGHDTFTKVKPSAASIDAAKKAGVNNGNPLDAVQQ
Chain of Torsin-1A (Homo sapiens) (O14656 whole entry, looked up): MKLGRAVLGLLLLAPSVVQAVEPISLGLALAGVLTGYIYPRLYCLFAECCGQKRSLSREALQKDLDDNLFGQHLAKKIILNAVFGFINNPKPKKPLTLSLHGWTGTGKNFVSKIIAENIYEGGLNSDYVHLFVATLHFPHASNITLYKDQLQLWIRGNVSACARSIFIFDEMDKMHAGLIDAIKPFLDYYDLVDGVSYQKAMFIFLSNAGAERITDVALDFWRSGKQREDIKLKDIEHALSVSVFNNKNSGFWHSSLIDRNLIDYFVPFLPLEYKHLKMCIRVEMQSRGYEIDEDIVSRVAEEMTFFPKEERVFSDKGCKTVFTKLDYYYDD
Chain of Follistatin (Homo sapiens) (P19883 whole entry, looked up): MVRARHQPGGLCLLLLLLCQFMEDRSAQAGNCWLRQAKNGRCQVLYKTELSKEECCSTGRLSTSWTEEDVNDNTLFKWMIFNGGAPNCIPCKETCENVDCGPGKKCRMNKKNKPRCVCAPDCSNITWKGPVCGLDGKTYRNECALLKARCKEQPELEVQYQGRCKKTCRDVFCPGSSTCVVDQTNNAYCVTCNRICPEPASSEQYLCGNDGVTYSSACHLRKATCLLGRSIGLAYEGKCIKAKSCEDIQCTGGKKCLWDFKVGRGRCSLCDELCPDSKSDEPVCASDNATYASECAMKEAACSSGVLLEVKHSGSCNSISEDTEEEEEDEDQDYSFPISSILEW
Chain of Focal adhesion kinase 1 (Homo sapiens) (Q05397 whole entry, looked up): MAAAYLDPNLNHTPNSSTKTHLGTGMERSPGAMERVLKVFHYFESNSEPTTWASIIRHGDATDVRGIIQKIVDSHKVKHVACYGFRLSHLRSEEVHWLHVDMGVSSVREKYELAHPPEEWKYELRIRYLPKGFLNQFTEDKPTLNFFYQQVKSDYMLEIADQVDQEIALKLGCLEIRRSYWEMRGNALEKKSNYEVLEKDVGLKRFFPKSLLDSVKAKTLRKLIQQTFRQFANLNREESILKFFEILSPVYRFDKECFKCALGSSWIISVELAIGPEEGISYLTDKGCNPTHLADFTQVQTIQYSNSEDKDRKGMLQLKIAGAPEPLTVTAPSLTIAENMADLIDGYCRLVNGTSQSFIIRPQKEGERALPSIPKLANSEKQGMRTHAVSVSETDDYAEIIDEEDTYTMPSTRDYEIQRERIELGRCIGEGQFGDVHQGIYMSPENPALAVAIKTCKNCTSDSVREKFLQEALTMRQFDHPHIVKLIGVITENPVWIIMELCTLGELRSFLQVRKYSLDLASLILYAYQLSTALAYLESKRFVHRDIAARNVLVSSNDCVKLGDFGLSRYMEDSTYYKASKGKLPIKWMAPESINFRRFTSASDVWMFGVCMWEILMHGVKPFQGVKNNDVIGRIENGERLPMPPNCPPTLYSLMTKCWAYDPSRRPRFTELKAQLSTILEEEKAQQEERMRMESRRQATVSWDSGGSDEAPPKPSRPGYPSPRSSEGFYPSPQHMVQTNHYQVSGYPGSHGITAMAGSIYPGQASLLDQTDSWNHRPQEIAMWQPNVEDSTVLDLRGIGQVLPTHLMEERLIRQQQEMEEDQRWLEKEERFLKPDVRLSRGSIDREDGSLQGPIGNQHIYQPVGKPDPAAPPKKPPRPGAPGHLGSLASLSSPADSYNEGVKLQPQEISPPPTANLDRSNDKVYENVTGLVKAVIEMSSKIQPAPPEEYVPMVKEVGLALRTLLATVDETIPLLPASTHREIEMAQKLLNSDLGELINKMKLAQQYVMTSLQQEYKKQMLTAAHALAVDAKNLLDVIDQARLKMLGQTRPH
Chain of Luciferin 4-monooxygenase (Photinus pyralis) (P08659 whole entry, looked up): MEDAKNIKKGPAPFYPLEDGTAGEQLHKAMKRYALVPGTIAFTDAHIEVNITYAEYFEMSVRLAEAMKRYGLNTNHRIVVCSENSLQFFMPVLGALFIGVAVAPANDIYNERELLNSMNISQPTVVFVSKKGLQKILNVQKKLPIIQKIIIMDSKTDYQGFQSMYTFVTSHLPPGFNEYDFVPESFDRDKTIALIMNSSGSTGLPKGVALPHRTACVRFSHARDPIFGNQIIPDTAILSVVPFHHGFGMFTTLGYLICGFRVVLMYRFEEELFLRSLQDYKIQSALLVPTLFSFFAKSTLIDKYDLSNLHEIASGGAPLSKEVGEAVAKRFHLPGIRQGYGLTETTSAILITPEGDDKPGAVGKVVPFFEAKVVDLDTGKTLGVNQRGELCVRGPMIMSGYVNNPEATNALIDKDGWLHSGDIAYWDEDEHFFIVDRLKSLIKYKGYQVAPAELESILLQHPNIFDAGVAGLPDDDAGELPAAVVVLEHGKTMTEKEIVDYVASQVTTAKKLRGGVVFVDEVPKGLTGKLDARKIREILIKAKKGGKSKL

As to `CCOC(=O)NN=C1C[C@@H](O)[C@@H](O)[C@@H]2[C@@H]3C(=O)N(C(C)(C)C)C(=O)[C@@H]3CC[C@H]12`, the composite z-score in experiment [1] was 0.322; in experiment [2], 0.215; in [3], 0.064; in experiment [4], 0.0959; in [5], 0.903; in experiment [6], 0.647. Besides, the composite z-score in the experiment on Lefty1 was 0.279; in experiment [8] it was -0.0123; in experiment [10], 0.138; in [15] it was 0.344; in experiment [16], 0.0427; with Torsin-1A (Homo sapiens) [17], 0.446. Besides, the composite z-score was determined as 0.307 in the experiment with Torsin-1A (Homo sapiens) [18] and 0.187 in experiment [19]. Moreover, the z-score is 0.233 in [7]; 0.0659 (inactive) in experiment [9]; -0.0395 (inactive) in [11]; 0.655 (inactive) in [12]; -0.295 (inactive) in [13]; 0.269 (inactive) in experiment [14].

Turning to `CC(C)(C)N1C(=O)[C@H]2[C@H]3[C@H](O)[C@H](O)CC(=NOCc4ccccc4)[C@H]3CC[C@H]2C1=O`, the composite z-score in [1] is 0.102; in experiment [2] it was 0.0128; in [3], -0.103; in experiment [4], 0.451; in experiment [5] it was -0.829; in experiment [6] it was -0.34. Besides, the composite z-score is -0.484 in the experiment with Lefty1; 0.877 in experiment [8]; 0.0771 in experiment [10]; 1 in experiment [15]; 0.0342 in [16]; -0.65 with Torsin-1A (Homo sapiens) [17]. For the same molecule, the composite z-score is 0.155 with Torsin-1A (Homo sapiens) [18] and -0.587 in experiment [19]. The z-score is -0.316 in [7]; 0.109 (inactive) in [9]; 0.899 (inactive) in [11]; -0.192 (inactive) in [12]; 0.968 (inactive) in experiment [13]; 0.183 (inactive) in experiment [14].

Regarding `CCOC(=O)[C@H](Cc1ccccc1)NC(=O)CCC1CC(OC(=O)NCCc2ccc(F)cc2)CC2(CCCC(COC(=O)NCCOC)O2)O1` (stereo not given in full), the composite z-score in [1] was found to be 0.384; in [2], 1.17; in [3] it was 2.79; in experiment [4], 0.916; in experiment [5], 1.01; in experiment [6], 0.557. In addition, the composite z-score with Lefty1 is 1.26; in experiment [8] it was 0.526; in experiment [10], 1.58; in experiment [15] it was 1.19; in experiment [16], 0.122; with Torsin-1A (Homo sapiens) [17], 0.998. Moreover, the figures for the composite z-score (with Torsin-1A (Homo sapiens) [18]; in experiment [19]) were 0.753 and 0.784, respectively. Besides, the z-score was 0.671 in [7]; -0.24 (inactive) in experiment [9]; -0.326 (inactive) in experiment [11]; -0.852 (inactive) in [12]; 0.473 (inactive) in [13]; -0.728 (inactive) in experiment [14].

Regarding `CC(C)=CCCC(C)=CCON=C1C[C@@H](O)[C@@H](O)[C@@H]2[C@@H]3C(=O)N(c4cccc(Oc5ccccc5)c4)C(=O)[C@@H]3CC[C@@H]12`, the composite z-score in experiment [1] came to 0.0079; in [2], 0.929; in [3], 1.58; in experiment [4], 0.589; in [5], 0.612; in [6], 0.207. The composite z-score was 0.514 with Lefty1; 0.0969 in experiment [8]; -0.102 in experiment [10]; 0.217 in experiment [15]; -0.128 in [16]; -0.38 with Torsin-1A (Homo sapiens) [17]. The composite z-score was found to be 0.0864 with Torsin-1A (Homo sapiens) [18] and 0.402 in experiment [19]. Also, the z-score in experiment [7] is -0.82; in [9], 0.775 (inactive); in experiment [11], -4.07 (inactive); in experiment [12], -0.375 (inactive); in experiment [13], 2.51 (inactive); in [14], 0.557 (inactive).

For the molecule `CC(=O)OC[C@H]1O[C@H](CC=NO[C@H](C)c2cn([C@H](CO)Cc3ccccc3)nn2)C=C[C@@H]1OC(C)=O`, the composite z-score in [1] is 0.499; in experiment [2], 0.777; in experiment [3], -0.0453; in [4], 0.0573; in [5], 0.69; in experiment [6] it was 0.494. In addition, the composite z-score in the experiment on Lefty1 is 0.732; in experiment [8], 0.439; in experiment [10], 0.315; in experiment [15], 1.35; in experiment [16], -0.218; with Torsin-1A (Homo sapiens) [17], 0.56. Besides, the composite z-score came out at 0.579 in the experiment with Torsin-1A (Homo sapiens) [18] and 0.805 in [19]. For the same molecule, the z-score in experiment [7] is -0.866; in experiment [9], 0.809 (inactive); in experiment [11] it was 0.089 (inactive); in experiment [12] it was -0.738 (inactive); in [13], 0.839 (inactive); in experiment [14], 0.731 (inactive).
